Laboratory results taken from article PMC12864922, “TDP-43 directly inhibits mRNA accumulation in neurites through modulation of mRNA stability”.
Numbering of substitutions follows the chain as printed. In all, about 9,900 sequences were measured (“r (bound/input frequency ratio)”: median about 0.7, highest 2% from about 6.5 on). This is one part of a sample in which the highest values are shown more often than they occur.

B1: ENSMUSG00000061578.1460|Ksr2|78:82 (ssRNA)
RNA: GGGAGUUCUACAGUCCGACGAUCGCUUCGAUAUCCGCAUGCUAGAUGGAUGAAUGGAUGGGUAGGUGGGUAGAUAGGUAUAUGAAUGAAUGGAUGAAUGGAUGGGUGAAUGGAUGGAUAGCAUACUGAAUAAAUGGAUGGAUGGAUGGAUUGAUUUGUGAAUGAAUGGAUGAAUGGAUGGGUAGGUGGGUGGAUGCAUAGGCAAGUAGAUGAAUGAAUAUGUGGGUAGAAGGGUGAGUGGGUGGAUGAAUGGAUGGAUAGGUUGGUAGGUUAAUGUAUUCGUGGAUGGGUGAAUGGAUGGAUGCUCUUGCGGUCGCACUAGUGUGGAAUUCUCGGGUGUCAAGG
B2: ENSMUSG00000061578.1458|Ksr2|90:94 (ssRNA)
RNA: GGGAGUUCUACAGUCCGACGAUCGCUUCGAUAUCCGCAUGCUAGAAUGAAUGGAUGAUGGAUGAAUGGAUGGGUAGGUGGGUAGAUAGGUAUAUGAAUGAAUGGAUGAAUGGAUGGGUGAAUGGAUGGAUAGCAUACUGAAUAAAUGGAUGGAUGGAUGGAUUGAUUUGUGAAUGAAUGGAUGAAUGGAUGGGUAGGUGGGUGGAUGCAUAGGCAAGUAGAUGAAUGAAUAUGUGGGUAGAAGGGUGAGUGGGUGGAUGAAUGGAUGGAUAGGUUGGUAGGUUAAUGUAUUCGUGGAUGGGUGCUCUUGCGGUCGCACUAGUGUGGAAUUCUCGGGUGUCAAGG
B3: ENSMUSG00000061578.1464|Ksr2|54:58 (ssRNA)
RNA: GGGAGUUCUACAGUCCGACGAUCGCUUCGAUAUCCGCAUGCUAGGUAGAUAGGUAUAUGAAUGAAUGGAUGAAUGGAUGGGUGAAUGGAUGGAUAGCAUACUGAAUAAAUGGAUGGAUGGAUGGAUUGAUUUGUGAAUGAAUGGAUGAAUGGAUGGGUAGGUGGGUGGAUGCAUAGGCAAGUAGAUGAAUGAAUAUGUGGGUAGAAGGGUGAGUGGGUGGAUGAAUGGAUGGAUAGGUUGGUAGGUUAAUGUAUUCGUGGAUGGGUGAAUGGAUGGAUGGAUAGAUAGAUGGGAAGGUGGAUGCUCUUGCGGUCGCACUAGUGUGGAAUUCUCGGGUGUCAAGG
B4: ENSMUSG00000061578.1464|Ksr2 (ssRNA)
RNA: B3 RNA with C97G, A98U, U99A, A100U, C101G
B5: ENSMUSG00000061578.1457|Ksr2|1:5;96:100 (ssRNA)
RNA: GGGAGUUCUACAGUCCGACGAUCGCUUCGAUAUCCGCAUGCUACAUACUGAAUGAAUGGAUGAUGGAUGAAUGGAUGGGUAGGUGGGUAGAUAGGUAUAUGAAUGAAUGGAUGAAUGGAUGGGUGAAUGGAUGGAUAGCAUACUGAAUAAAUGGAUGGAUGGAUGGAUUGAUUUGUGAAUGAAUGGAUGAAUGGAUGGGUAGGUGGGUGGAUGCAUAGGCAAGUAGAUGAAUGAAUAUGUGGGUAGAAGGGUGAGUGGGUGGAUGAAUGGAUGGAUAGGUUGGUAGGUUAAUGUAUUCGUGGACUCUUGCGGUCGCACUAGUGUGGAAUUCUCGGGUGUCAAGG
B6: ENSMUSG00000061578.1461|Ksr2|72:76 (ssRNA)
RNA: GGGAGUUCUACAGUCCGACGAUCGCUUCGAUAUCCGCAUGCUAUGAAUGGAUGGGUAGGUGGGUAGAUAGGUAUAUGAAUGAAUGGAUGAAUGGAUGGGUGAAUGGAUGGAUAGCAUACUGAAUAAAUGGAUGGAUGGAUGGAUUGAUUUGUGAAUGAAUGGAUGAAUGGAUGGGUAGGUGGGUGGAUGCAUAGGCAAGUAGAUGAAUGAAUAUGUGGGUAGAAGGGUGAGUGGGUGGAUGAAUGGAUGGAUAGGUUGGUAGGUUAAUGUAUUCGUGGAUGGGUGAAUGGAUGGAUGGAUAGACUCUUGCGGUCGCACUAGUGUGGAAUUCUCGGGUGUCAAGG
B7: ENSMUSG00000029636.187|Wasf3 (ssRNA)
RNA: GGGAGUUCUACAGUCCGACGAUCGCUUCGAUAUCCGCAUGCUAAAUUUUAAAAAGUACCUCACAAGAUAAACUUGAUUCAGCCAGUUGCCCGGGCAGAGACCUGACUUCCCCUCUCCUGCCCUGAUCCUUUUUACCAAAUGGCGAUUCCAUAGUCCUGGCUGAGGCAGGGGCUCAAAGUCCAGUGUCUGCUUUGCAAUUCUGGAAGGACAGCUGCUUAUUUAAAUAAGUCUGUGAUAUCCGCAGGCUUGGGUUACAGGGAGGACCUUGCAGAGGGACCAGGACACUGCCUUCCCUUAGGUGCACUCUUGCGGUCGCACUAGUGUGGAAUUCUCGGGUGUCAAGG
B8: ENSMUSG00000043670.285|Diras1 (ssRNA)
RNA: GGGAGUUCUACAGUCCGACGAUCGCUUCGAUAUCCGCAUGCUAGAGUGGGAGGUAGAAUGAGAGAGAGUGUGUAUUGGAAGGGAGAGAGAGAGUGUGAGAGAGUGUGAGAGAGAGACAGAGACAGAGAUAAAGGAGAUAAAGAGAGACAAAGACAUGGUCACAAAGAGACAGAGAAGCAGAAAGAAGGCUGAAGCCAGAUGACCAAGUAGGCCGGACCCCACUGUGUUCCCUUCUGUGUGCCAGGCACAGGGAGAGCCACAGCCUGAAGCCUGAGUCUGAGCAUAGCUGAGCCCUGACCUCUACUCUUGCGGUCGCACUAGUGUGGAAUUCUCGGGUGUCAAGG
B9: ENSMUSG00000043670.284|Diras1 (ssRNA)
RNA: GGGAGUUCUACAGUCCGACGAUCGCUUCGAUAUCCGCAUGCUAGAGGGAGAGUGGGAGGUAGAAUGAGAGAGAGUGUGUAUUGGAAGGGAGAGAGAGAGUGUGAGAGAGUGUGAGAGAGAGACAGAGACAGAGAUAAAGGAGAUAAAGAGAGACAAAGACAUGGUCACAAAGAGACAGAGAAGCAGAAAGAAGGCUGAAGCCAGAUGACCAAGUAGGCCGGACCCCACUGUGUUCCCUUCUGUGUGCCAGGCACAGGGAGAGCCACAGCCUGAAGCCUGAGUCUGAGCAUAGCUGAGCCCUGACUCUUGCGGUCGCACUAGUGUGGAAUUCUCGGGUGUCAAGG
B10: ENSMUSG00000058297.289|Spock2 (ssRNA)
RNA: GGGAGUUCUACAGUCCGACGAUCGCUUCGAUAUCCGCAUGCUAAGAGAGAGAGAGAGAGAGAGAGAGAAAGAGAGAGAGAAUGAGAGAGAAUGAGAGAGAGAAUACCCGAGGGCCACCCUGAUGCCCAGGAAGAGUGAGGGCAGCCCCCUGUGUGGUGGAAGAGGCUGGGCAGCUAGCUACUGGGGACCUUGUGCUGAGGCUUCCAGGACAAAGCCCCAGUCUGGCUCUCCCCCAGCCUCUCAGGGGCACUGGCUGGUCACAUCCACUGAGUAUUGAUCGGUUGGACUUUAGGGAAGAGCCUCCUCUUGCGGUCGCACUAGUGUGGAAUUCUCGGGUGUCAAGG
B11: ENSMUSG00000043670.283|Diras1 (ssRNA)
RNA: GGGAGUUCUACAGUCCGACGAUCGCUUCGAUAUCCGCAUGCUAGAGAGGGAGGGAGAGUGGGAGGUAGAAUGAGAGAGAGUGUGUAUUGGAAGGGAGAGAGAGAGUGUGAGAGAGUGUGAGAGAGAGACAGAGACAGAGAUAAAGGAGAUAAAGAGAGACAAAGACAUGGUCACAAAGAGACAGAGAAGCAGAAAGAAGGCUGAAGCCAGAUGACCAAGUAGGCCGGACCCCACUGUGUUCCCUUCUGUGUGCCAGGCACAGGGAGAGCCACAGCCUGAAGCCUGAGUCUGAGCAUAGCUGAGCUCUUGCGGUCGCACUAGUGUGGAAUUCUCGGGUGUCAAGG
B12: ENSMUSG00000058297.290|Spock2 (ssRNA)
RNA: GGGAGUUCUACAGUCCGACGAUCGCUUCGAUAUCCGCAUGCUAAGAGAGAGAGAGAGAGAGAAAGAGAGAGAGAAUGAGAGAGAAUGAGAGAGAGAAUACCCGAGGGCCACCCUGAUGCCCAGGAAGAGUGAGGGCAGCCCCCUGUGUGGUGGAAGAGGCUGGGCAGCUAGCUACUGGGGACCUUGUGCUGAGGCUUCCAGGACAAAGCCCCAGUCUGGCUCUCCCCCAGCCUCUCAGGGGCACUGGCUGGUCACAUCCACUGAGUAUUGAUCGGUUGGACUUUAGGGAAGAGCCUCCUCCUUCUCUUGCGGUCGCACUAGUGUGGAAUUCUCGGGUGUCAAGG
B13: ENSMUSG00000058297.293|Spock2 (ssRNA)
RNA: GGGAGUUCUACAGUCCGACGAUCGCUUCGAUAUCCGCAUGCUAAAAGAGAGAGAGAAUGAGAGAGAAUGAGAGAGAGAAUACCCGAGGGCCACCCUGAUGCCCAGGAAGAGUGAGGGCAGCCCCCUGUGUGGUGGAAGAGGCUGGGCAGCUAGCUACUGGGGACCUUGUGCUGAGGCUUCCAGGACAAAGCCCCAGUCUGGCUCUCCCCCAGCCUCUCAGGGGCACUGGCUGGUCACAUCCACUGAGUAUUGAUCGGUUGGACUUUAGGGAAGAGCCUCCUCCUUCCCAUUCCUUUCUGCCACCUCUUGCGGUCGCACUAGUGUGGAAUUCUCGGGUGUCAAGG
B14: ENSMUSG00000058297.287|Spock2 (ssRNA)
RNA: GGGAGUUCUACAGUCCGACGAUCGCUUCGAUAUCCGCAUGCUAAGAGAGAGAGAGAGAGAGAGAGAGAGAGAGAGAGAGAAAGAGAGAGAGAAUGAGAGAGAAUGAGAGAGAGAAUACCCGAGGGCCACCCUGAUGCCCAGGAAGAGUGAGGGCAGCCCCCUGUGUGGUGGAAGAGGCUGGGCAGCUAGCUACUGGGGACCUUGUGCUGAGGCUUCCAGGACAAAGCCCCAGUCUGGCUCUCCCCCAGCCUCUCAGGGGCACUGGCUGGUCACAUCCACUGAGUAUUGAUCGGUUGGACUUUACUCUUGCGGUCGCACUAGUGUGGAAUUCUCGGGUGUCAAGG
B15: ENSMUSG00000058297.292|Spock2 (ssRNA)
RNA: GGGAGUUCUACAGUCCGACGAUCGCUUCGAUAUCCGCAUGCUAAGAGAGAAAGAGAGAGAGAAUGAGAGAGAAUGAGAGAGAGAAUACCCGAGGGCCACCCUGAUGCCCAGGAAGAGUGAGGGCAGCCCCCUGUGUGGUGGAAGAGGCUGGGCAGCUAGCUACUGGGGACCUUGUGCUGAGGCUUCCAGGACAAAGCCCCAGUCUGGCUCUCCCCCAGCCUCUCAGGGGCACUGGCUGGUCACAUCCACUGAGUAUUGAUCGGUUGGACUUUAGGGAAGAGCCUCCUCCUUCCCAUUCCUUUCCUCUUGCGGUCGCACUAGUGUGGAAUUCUCGGGUGUCAAGG

target: TDP-43 (Homo sapiens, UniProt Q13148 1-414); assay: RNA Bind-n-Seq with designed 260-mer pool; 25 mM Tris-HCl, 150 mM KCl, 3 mM MgCl2, BSA (printed 500 mg/mL), 20 units/mL SUPERase IN; pH not stated; 500 nM RNA pool, 1 h, 4 C; TDP-43 5, 50, 500 nM; high values mean tight binding; details: protein: recombinant; tags: SBP (GST cleaved off with PreScission; pGEX-GST-SBP)
Sequence (Q13148 whole entry): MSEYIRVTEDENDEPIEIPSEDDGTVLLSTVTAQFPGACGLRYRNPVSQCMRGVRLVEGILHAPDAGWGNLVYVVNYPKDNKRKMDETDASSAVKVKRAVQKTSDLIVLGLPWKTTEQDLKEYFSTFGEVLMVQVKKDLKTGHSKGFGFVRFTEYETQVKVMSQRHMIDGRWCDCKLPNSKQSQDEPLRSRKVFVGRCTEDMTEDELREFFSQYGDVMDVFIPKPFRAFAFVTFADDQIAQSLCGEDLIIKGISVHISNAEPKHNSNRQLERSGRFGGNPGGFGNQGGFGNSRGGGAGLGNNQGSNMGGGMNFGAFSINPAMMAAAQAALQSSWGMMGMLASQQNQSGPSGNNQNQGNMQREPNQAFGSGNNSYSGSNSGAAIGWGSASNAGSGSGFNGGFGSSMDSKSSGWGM
In short: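 In 25 mM Tris-HCl, 150 mM KCl, 3 mM MgCl2, BSA and SUPERase IN, 500 nM of an in vitro-transcribed 260-nt 3′ UTR oligo pool was incubated for 1 h at 4 °C with SBP-tagged TDP-43 (5, 50 or 500 nM) captured on streptavidin beads. RNA remaining after washes was biotin-eluted, reverse transcribed, PCR-amplified and sequenced. Binding, R, is the bound-sample abundance of each oligo, normalized to mapped reads, divided by its abundance in input. Each duplicate used a separate, independent protein batch.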

**Q.** Which binding signal does the source give for B1 here?
**A.** The binding signal was 5.37 R (bound/input frequency ratio).

**Q.** For B2, which binding signal is on record?
**A.** The binding signal was 6.91 R (bound/input frequency ratio).

**Q.** How did the binding signal turn out when B3 was run?
**A.** The binding signal was 7.9 R (bound/input frequency ratio).

**Q.** B4 was tested. Which binding signal did it give?
**A.** The binding signal was 5.55 R (bound/input frequency ratio).

**Q.** With B5 as the binder, how does the binding signal read?
**A.** The binding signal was 5.06 R (bound/input frequency ratio).

**Q.** With B6 as the binder, how does the binding signal read?
**A.** Its binding signal is 4.58 R (bound/input frequency ratio).

**Q.** For B7, which binding signal is on record?
**A.** Its binding signal is 0.317 R (bound/input frequency ratio).

**Q.** For B8, which binding signal is on record?
**A.** The binding signal was 6.66 R (bound/input frequency ratio).

**Q.** B9 was tested. Which binding signal did it give?
**A.** Its binding signal is 5.75 R (bound/input frequency ratio).

**Q.** How did the binding signal turn out when B10 was run?
**A.** The binding signal was 7.91 R (bound/input frequency ratio).

**Q.** With B11 as the binder, how does the binding signal read?
**A.** The binding signal was 4.07 R (bound/input frequency ratio).

**Q.** How did the binding signal turn out when B12 was run?
**A.** The binding signal was 8.79 R (bound/input frequency ratio).

**Q.** For B13, which binding signal is on record?
**A.** The binding signal was 2.36 R (bound/input frequency ratio).

**Q.** B14 was tested. Which binding signal did it give?
**A.** Its binding signal is 7.5 R (bound/input frequency ratio).

**Q.** B15 was tested. Which binding signal did it give?
**A.** Its binding signal is 6.42 R (bound/input frequency ratio).
